According to PubChem BioAssay (Tox21):
Results filed as inconclusive are left out. Active and inactive are the calls of the source. Unless noted, calls follow the shape of the dose curve; as a rule, active = well fitted curve in the direction sought with a large enough effect in the repeat runs; inconclusive = weak or mixed curves; inactive = no such curve, though single readings can be large; an effect the other way counts as inactive or inconclusive.

Experiments:
[1] = qHTS RealTime-Glo MT Cell Viability Assay in HEK293 cells - 24 hour (AID 1224886); also: top concentration of the series differs between compounds; nearly all actives have a fitted effect of over 50% in size
Method in brief: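 Assay medium contained NanoLuc luciferase plus cell-permeant prosubstrate, added with HEK293 cells at 600 cells/well. After 5 h at 37 C/5% CO2 compounds were added; plates stayed at 37 C for 40 h with serial luminescence reads.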

[2] = qHTS RealTime-Glo MT Cell Viability Assay in HEK293 cells - 8 hour (AID 1224887); also: top concentration of the series differs between compounds; nearly all actives have a fitted effect of over 50% in size
Method in brief: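 Viable HEK293 cells reduce a cell-permeant prosubstrate; the product diffuses out and is consumed by NanoLuc in the medium to give light. Compounds went in after a 5 h incubation and plates were read over the treatment course.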

[3] = A CellTox Green Cytotoxicity Assay to monitor cytotoxicity in HEK293 cells - 16 hour (AID 1224888); also: nearly all actives have a fitted effect of over 35% in size
Method in brief: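 Fluorescence intensity, read at 0, 8, 16, 24, 32 and 40 h of compound treatment, reflected dye binding to DNA of dead HEK293 cells; compounds (23 nL, DMSO) were added 5 h after plating cells with reagent.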

[4] = qHTS RealTime-Glo MT Cell Viability Assay in HepG2 cells - 0 hour (AID 1224889); also: nearly all actives have a fitted effect of over 50% in size
Method in brief: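 qHTS, HepG2, 600 cells/well, RealTime-Glo (NanoLuc + prosubstrate) added with cells; 5 h preincubation; DMSO compound addition; 37 C; luminescence at 0/8/16/24/32/40 h.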

[5] = A CellTox Green Cytotoxicity Assay to monitor cytotoxicity in HepG2 cells - 8 hour (AID 1224890); also: nearly all actives have a fitted effect of over 45% in size
Method in brief: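 Using 1536-well format, dye-containing HepG2 suspension was seeded, allowed 5 h at 37 C/5% CO2, dosed by pintool with compounds, positive and negative controls, and imaged for fluorescence across 40 h.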

[6] = qHTS assay to identify small molecule antagonists of the estrogen receptor alpha (ER-alpha) signaling pathway using the BG1 cell line in the presence of 0.1 nM 17-beta-estradiol - cell viability counter screen (AID 1259241); also: nearly all actives have a fitted effect of over 40% in size
Method in brief: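 Estradiol-stimulated (0.1 nM) VM7Luc4E2 cells exposed to compounds 22 hr; viability measured by fluorescence of cleaved CellTiter-Fluor substrate after 30 min.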

[7] = qHTS assay to identify small molecule antagonists of the androgen receptor (AR) signaling pathway using the MDA cell line in the presence of 0.5 nM R1881 - cell viability counter screen (AID 1259242); also: nearly all actives have a fitted effect of over 45% in size
Method in brief: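 Viability of MDA-kb2 cells was multiplexed with the luciferase AR readout; after 16 hr with compounds and R1881 at 0.5 nM final, CellTiter-Fluor fluorescence was recorded.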

[8] = qHTS assay to identify small molecule HDAC inhibitors (AID 1259364);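 also: wild-type HCT-116 cells with endogenous class I/II HDAC activity; top concentration of the series differs between compounds; nearly all actives have a fitted effect of over 45% in size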
Method in brief: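 Read-out: luminescence of HDAC-Glo I/II reagent, 30 min RT, reflecting class I/II deacetylase activity in whole HCT-116 cells pre-exposed 2 h to DMSO-dissolved compounds.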

[9] = qHTS assay to identify small molecule HDAC inhibitors - cell viability counter screen (AID 1259365); also: series mostly up to about 92 µM; nearly all actives have a fitted effect of over 50% in size
Method in brief: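 After overnight seeding at 1,500 cells per well, wild-type HCT-116 cultures took up compounds in DMSO for 2hr at 37 C. Viable cell content came from luminescence with CellTiter-Glo.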

[10] = qHTS assay to identify small molecule antagonists of the sonic hedgehog signaling (Shh) pathway - cell viability counter screen (AID 1259367); also: nearly all actives have a fitted effect of over 55% in size
Method in brief: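 Using CellTiter-Fluor, viability of Gli1-Luc reporter 3T3 cells is read by fluorescence in the wells used for the Shh luciferase assay. Treatment lasts 23 hr with conditioned medium, then reagent 1 hr at 37C.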

[11] = qHTS assay to identify small molecule agonists of the sonic hedgehog signaling (Shh) pathway (AID 1259368; calls by dose curve;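 also: NIH/3T3-derived 3T3Gli1-Luc cells carrying a stable Gli1-driven firefly luciferase reporter; series mostly up to about 92 µM; nearly all actives have a fitted effect of over 15% in size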)
Method in brief: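 A Gli1 transcriptional response element controlled firefly luciferase in 3T3Gli1-Luc cells. Compounds and a positive control were added 4 hr after plating, and cells were incubated a further 24 hr at 37 C before luminescence detection.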

[12] = qHTS assay to identify small molecule antagonists of the sonic hedgehog signaling (Shh) pathway (AID 1259369; calls by dose curve; also: nearly all actives have a fitted effect of over 45% in size)
Method in brief: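 For antagonist detection, the reporter line received test compounds together with conditioned medium, incubated 24hr at 37 C, 5% CO2, then luminescence was recorded following 30min room-temperature luciferase reagent incubation.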

[13] = biological target: Estrogen receptor beta (Homo sapiens) (UniProt Q92731); test: qHTS assay to identify small molecule agonists of the estrogen receptor beta (ER-beta) signaling pathway (AID 1259377; active = well fitted activation curve with a large enough effect in the signal ratio in the repeat runs, not every such curve was filed as active; the % refers to the signal ratio)
Method in brief: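 Read-out: beta-lactamase FRET fluorescence. Cell line: ER-beta-UAS-bla HEK293T in 2% charcoal-stripped FBS. Exposure: 16 hr at 37C. Substrate step: 2 h at room temperature.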

[14] = biological target: Estrogen receptor beta (Homo sapiens) (UniProt Q92731); test: qHTS assay to identify small molecule antagonists of the estrogen receptor beta (ER-beta) signaling pathway (AID 1259378; active = well fitted inhibition curve with a large enough effect in the signal ratio in the repeat runs, not every such curve was filed as active; the % refers to the signal ratio)
Method in brief: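 Antagonist mode: compounds added to beta-lactamase reporter HEK293T ER-beta-UAS cells stimulated with E2 (1nM final), 16 hr at 37C. LiveBLAzer B/G FRET substrate, 2 hours room temperature, fluorescence read-out.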

[15] = qHTS assay to identify small molecule agonists of the androgen receptor (AR) signaling pathway in the presence of an antagonist - cell viability counter screen (AID 1259379);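 also: MDA-kb2 human breast cancer cells carrying an MMTV luciferase reporter; series mostly up to about 92 µM; nearly all actives have a fitted effect of over 25% in size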
Method in brief: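 Seed MDA-kb2 at 3,000 cells/well; incubate 5 hr, 37C, 0% CO2. Add nilutamide to 3.0uM final, then pin compounds at 15 concentrations. Incubate 16 hr. Add CellTiter-Fluor at 15 hr, read fluorescence after 1 hr.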

[16] = qHTS assay to identify small molecule agonists of the estrogen receptor beta (ER-beta) signaling pathway - cell viability counter screen (AID 1259380); also: nearly all actives have a fitted effect of over 30% in size
Method in brief: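 CellTiter-Glo read, 30 min RT, same wells as bla assay; cells ER-beta-UAS-bla HEK293T; 16 hr compound, 37C; medium 2% charcoal-stripped FBS.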

[17] = biological target: Estrogen receptor (Homo sapiens) (UniProt P03372); test: qHTS assay to identify small molecule antagonists of the estrogen receptor alpha (ER-alpha) signaling pathway using the BG1 cell line in the presence of 0.1 nM 17-beta-estradiol (AID 1259244); also: nearly all actives have a fitted effect of over 50% in size
Method in brief: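 Estradiol at 0.1 nM (final) stimulates the endogenous ER-alpha of VM7Luc4E2 cells carrying an ERE-driven luciferase; compounds are co-incubated 22 h at 37C and luciferase output quantified by luminescence.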

[18] = qHTS assay to identify small molecule agonists of the sonic hedgehog signaling (Shh) pathway - cell viability counter screen (AID 1259366); also: nearly all actives have a fitted effect of over 50% in size
Method in brief: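 Same-well cytotoxicity read. Gli1-Luc reporter 3T3 cells; compounds 24hr, 37C/5% CO2; CellTiter-Fluor fluorescence.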

[19] = qHTS assay to identify small molecule phospholipidosis (PLD) inducers (AID 1259344; active = well fitted curve in the direction sought with a large enough effect; an effect the other way counts as inactive or inconclusive)
Method in brief: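 Fluorescent phospholipid staining (LipidTOX Red) measured by automated microscopy in fixed HepG2 cells after 24 h treatment; nuclei counterstained with Hoechst 33342; amiodarone as reference inducer.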

Measured: Potency

Sequence of Estrogen receptor beta (Homo sapiens) (Q92731 whole entry, looked up): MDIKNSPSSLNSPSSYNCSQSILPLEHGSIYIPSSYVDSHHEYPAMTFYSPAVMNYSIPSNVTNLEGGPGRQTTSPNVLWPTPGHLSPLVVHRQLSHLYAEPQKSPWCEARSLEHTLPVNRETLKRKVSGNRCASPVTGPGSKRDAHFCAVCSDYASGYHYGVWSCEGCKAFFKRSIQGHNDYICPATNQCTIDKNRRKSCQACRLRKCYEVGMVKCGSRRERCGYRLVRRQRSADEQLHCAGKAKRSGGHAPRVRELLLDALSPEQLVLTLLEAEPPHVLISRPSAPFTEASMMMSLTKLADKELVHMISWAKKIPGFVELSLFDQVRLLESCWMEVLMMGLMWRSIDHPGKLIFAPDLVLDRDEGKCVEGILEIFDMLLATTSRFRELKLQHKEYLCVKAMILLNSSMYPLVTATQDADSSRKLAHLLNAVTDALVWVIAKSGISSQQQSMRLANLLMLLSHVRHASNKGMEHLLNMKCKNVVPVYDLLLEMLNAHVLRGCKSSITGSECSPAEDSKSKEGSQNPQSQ
Sequence of Estrogen receptor (Homo sapiens) (P03372 whole entry, looked up): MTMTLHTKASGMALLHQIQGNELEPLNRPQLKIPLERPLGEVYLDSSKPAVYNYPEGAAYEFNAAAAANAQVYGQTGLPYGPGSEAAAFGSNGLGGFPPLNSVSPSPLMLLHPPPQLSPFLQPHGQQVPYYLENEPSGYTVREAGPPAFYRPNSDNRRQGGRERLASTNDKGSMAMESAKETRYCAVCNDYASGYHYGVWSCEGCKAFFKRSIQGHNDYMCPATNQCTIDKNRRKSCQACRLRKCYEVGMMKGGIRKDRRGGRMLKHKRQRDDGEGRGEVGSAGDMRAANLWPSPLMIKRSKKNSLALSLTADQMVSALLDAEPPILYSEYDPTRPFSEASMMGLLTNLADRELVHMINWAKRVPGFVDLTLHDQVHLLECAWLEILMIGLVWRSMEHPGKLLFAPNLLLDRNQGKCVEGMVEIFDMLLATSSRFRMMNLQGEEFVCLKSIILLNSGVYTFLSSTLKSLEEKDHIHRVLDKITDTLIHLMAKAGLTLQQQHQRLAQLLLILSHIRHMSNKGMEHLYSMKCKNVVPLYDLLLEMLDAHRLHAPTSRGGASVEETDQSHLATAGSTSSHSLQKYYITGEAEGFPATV

O=C1c2ccccc2-c2ccccc21
not listed: [17] | [18] | [19]
inactive: all other assays above

NC(=O)NNC(N)=O
not listed: [8] | [19]
inactive: all other assays above

CC(=O)Nc1ccc(C)cc1
not listed: [8] | [9] | [19]
inactive: all other assays above

CC(C)SCc1ccco1
not listed: [17] | [19]
inactive: all other assays above

C[N+](C)(C)CC(O)CCl (stereo unspecified)
not listed: [8] | [9] | [13] | [14] | [19]
inactive: all other assays above

C/C=C(\C)C(=O)OCC/C=C\CC
not listed: [10] | [11] | [15] | [17] | [19]
inactive: all other assays above

CCC1Nc2cc(Cl)c(S(N)(=O)=O)cc2S(=O)(=O)N1 (stereo unspecified)
not listed: [9] | [12] | [17]
inactive: all other assays above

COc1cc(C=O)ccc1OC(=O)C(C)C
not listed: [13] | [14] | [17] | [19]
inactive: all other assays above

CC(C)c1ccccc1O
not listed: [10] | [17] | [18] | [19]
inactive: all other assays above

C=COCCOCCOC=C
not listed: [17] | [19]
inactive: all other assays above

CC(C)=CC(C)(C)C
not listed: [11] | [14] | [17] | [18] | [19]
inactive: all other assays above

C=C(C)C(=O)OC
not listed: [13] | [14] | [15] | [17] | [19]
inactive: all other assays above

CCCCCCCCOC(C)=O
not listed: [13] | [14] | [17] | [19]
inactive: all other assays above

Cc1ccc2c(c1)c1c3n2CCNC3CCC1 (stereo unspecified)
not listed: [10] | [11] | [14] | [16] | [17] | [19]
inactive: all other assays above

CCCCC(=O)N(C)C
not listed: [8] | [13] | [19]
inactive: all other assays above

CO[Si](CCCS)(OC)OC
not listed: [9] | [11] | [15] | [19]
inactive: all other assays above

CCN(CCC#N)c1ccccc1
not listed: [15] | [17] | [19]
inactive: all other assays above

CCCCCC(=O)OCC
not listed: [9] | [17] | [19]
inactive: all other assays above
